Hits are enriched below; roughly 3.3% of the tested compounds scored in any of these assays.
MITF act: activators of MITF-driven TRPM1 promoter reporter, primary screen, cell-based, SK-MEL-5, luciferase, single point. SK-MEL-5 TRPM1-promoter luciferase, 24 h; % of positive control, neutral wells = 0. activation, % at 12.5 µM. actives 0.75% (n = 300,000). AID 588334, 2011;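 active = mean activation of at least 80% with every replicate also reaching 80%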;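 also: 0% = neutral control wells and 100% = parthenolide positive control wells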
Statin myotox sup: suppressors of statin myotoxicity in C2C12 myotubes, primary screen, cell-based, single point, plate reader; actives 0.78% (n = 330,000); C2C12 myotubes + simvastatin, ATP luminescence, 48 h; scaled: DMSO 0, geranylgeraniol control 100; AID 602340, 2012; rescue of ATP level, % at 7.49 µM;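 active = mean ATP rescue above about 67%, or every replicate alone reaching that limit, limit read from the data, passing the limit was not always enough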;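 also: myotubes were challenged with 10 µM simvastatin during compound exposure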
Wnt act: Wnt/beta-catenin pathway activators, primary screen, cell-based, plate reader, single point. Wnt/beta-catenin reporter cell assay, activator. activation, % at 9.35 µM. actives 1.2% (n = 300,000); in the data active = activation above about 30%, passing the limit was not always enough;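 also: 0% = neutral control wells and 100% = positive control wells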
GAA850 FXN act: FXN promoter activators, primary screen, cell-based, luciferase luminescence, HEK293 lucGAA850. activation, % at 6 µM. actives 0.56% (n = 360,000). HEK293 lucGAA850 FXN promoter luciferase reporter, 24 h; percent of 10 µM SAHA response;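 active = activation above the average of all compounds screened plus 3 SD, cutoff fixed separately per campaign, cut at about 7.5% in these data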;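 also: 0% = DMSO wells and 100% = 10 µM SAHA wells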
esBAF inh: Bmi1 luciferase reporter increase in mESCs, primary screen, esBAF inhibitor project, mouse ES cells, Bmi1 luciferase knock-in, single point; 24 h; 100% = twice the neutral-well signal; reporter increase, % at 12.5 µM; actives 2% (n = 350,000); AID 602393, 2012; in the data active = activation above about 40%;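 also: 0% = median of the plate's neutral control wells and 100% = double that signal; a rise in the Bmi1 reporter signal indicates esBAF inhibition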
Active calls of the source: *; ? = inconclusive; . = not tested or not shown.

SMILES	MITF act	Statin myotox sup	Wnt act	GAA850 FXN act	esBAF inh
O=c1[nH]c(N2CCOCC2)nc2c1CCCC2	-4	117*	.	-1	0
CC(C)c1ccc(N(CC(=O)NCCc2ccccc2)C(=O)c2csnn2)cc1	-8	81*	-3	0	7
Cc1ccccc1-c1nc(C#N)c(N2CCC(C)CC2)o1	43	0	1	3	18
COCCn1c(C)cc(/C=N/NC(=O)c2cc3ccccc3cc2O)c1C	13	-5	.	1	47*
COc1ccc(C(=O)c2ccc(CC#N)s2)cc1	?	-9	.	3	51*
CC(=O)Nc1ccc(N/C=C/C(=O)c2ccc(Cl)cc2)cc1	.	-3	27	-1	59*
N#C/C(=C\c1ccccc1O)C(=O)Nc1cccnc1	94*	-5	36*	3	41
CN(CCC1CCCCO1)C(=O)c1cc(COc2ccc(F)cc2F)on1 (configuration not stated)	4	-6	3	1	2
O=C(Cc1ccccc1)Nc1ccc2c(c1)CCC2	31	.	12	6	.
CCOC(=O)c1sc(Nc2ccc(C)cc2C)nc1C	17	.	-2	5	7
NS(=O)(=O)c1ccc(NC(=O)COC(=O)c2ccc3c(c2)OCCO3)cc1	-15	2	-1	1	-7
O=C(C1CC1)N1CC[C@H]2[C@H](CO)Nc3ccc(Br)cc3[C@H]21	.	19	.	.	4
Cc1ccc(NC(=O)C(SCC(=O)O)c2ccccc2)cc1C (configuration not stated)	-4	.	11	-1	.
COc1ccc(NC(=O)N(C)C[C@H]2OCCCC[C@@H](C)Oc3ccc(NC(=O)Nc4ccc(F)cc4)cc3C(=O)N([C@H](C)CO)C[C@@H]2C)cc1	.	.	.	.	-1
CC(=O)Nc1ccccc1C(=O)C(=O)Nc1ccc(Cl)cc1	16	.	0	4	.
Fc1ccc(OCc2nnc(-c3ccccc3Br)o2)c(Cl)c1	?	0	4	5	67*
CCC(=O)N1[C@@H]2Cn3c(ccc(C4=CCCC4)c3=O)[C@H]1[C@@H](C(=O)N[C@@H](C)c1ccccc1)[C@@H]2CO	.	1	.	.	-1
COc1ccc(C2=CC(=O)C[C@H](c3ccc(OC)c(OC)c3)C2)cn1	.	-8	-2	3	5
CN1C(=O)c2cc(NC(=O)c3cscn3)ccc2OC[C@H]2O[C@H](CC(=O)NCc3ccc(Cl)c(Cl)c3)CC[C@H]21	.	78*	.	.	6
CN(C(=O)CSc1nc(-c2ccccc2)cn1N)C(c1ccccc1)c1ccccc1	4	78*	.	-2	-3
COc1ccc(NC(=O)N(C)C[C@H]2Oc3c(NC(=O)NC(C)C)cccc3C(=O)N([C@@H](C)CO)C[C@@H]2C)cc1	.	31	.	.	3
Fc1ccccc1NC(=S)NCCc1ccccc1	.	156*	-1	3	49*
COC(=O)[C@@H]1[C@@H](CO)[C@@H]2Cn3c(ccc(-c4ccccc4F)c3=O)[C@@H]2N1Cc1ccccc1	.	-4	.	.	-7
C[C@H](CO)N1C[C@H](C)[C@@H](CN(C)C(=O)Nc2ccc3c(c2)OCO3)Oc2ncc(-c3cccnc3)cc2C1=O	.	0	.	.	17
CCCNC(=O)Nc1ccc2c(c1)C(=O)N(C)C[C@@H](OC)[C@H](C)CN(Cc1ccc(-c3ccccn3)cc1)[C@H](C)CO2	.	12	.	.	7
CCCC#Cc1cnc2c(c1)C(=O)N([C@@H](C)CO)C[C@@H](C)[C@H](CN(C)Cc1ccccc1)O2	.	-1	.	.	-7
O=C(Nc1cccc(-n2cnnn2)c1)c1cc2ccccc2o1	26	5	4	0	20
